# Compound activity: PubChem, Broad Institute
# This is one part of a sample in which hits are shown more often than they occur.
# Tgondii IFNg: blocks Toxoplasma gondii growth in the presence of IFN-gamma | activity change, negative = inhibition, % (test concentration not listed) | Toxoplasma gondii growth in IFN-gamma-treated host cells; hits give low values | 3.8% of 69,000 active; in the data active = activity change below about -70%, passing the limit was not always enough;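 also: host cells are HeLa cells infected with Toxoplasma gondii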
# Numbers stand for hits; 0 = inactive; ! = not active in a repeat.
SMILES,Tgondii IFNg
CCCNC(=O)N1CCC2(CC1)c1cccn1-c1ccc(C)cc1N2CC,0
COCCNC(=O)c1ccc(-c2nc(CN3CCN(c4ccccc4)CC3)c(C)o2)cc1,0
Cc1c(NCc2cccnc2)cccc1C(=O)N1C[C@@H](C)O[C@@H](C)C1,-83
O=S(=O)(c1cccc(Cl)c1)N1CCc2nc(-c3ccccc3)sc2C1,0
Cc1ccc(-n2c(SCc3nc(-c4ccccc4Cl)oc3C)nc3c(=O)[nH]cnc32)cc1,0
O=C(CN1CCCCC1)Nc1nc(-c2ccccc2)cs1,0
Cc1ccc(S(=O)(=O)Nc2ccc3c(c2)C(=O)N([C@H](C)CO)C[C@@H](C)[C@@H](CN(C)S(=O)(=O)c2cccs2)OCCCC[C@H](C)O3)cc1,-116.7
FCCN1CCc2nc(-c3cccc(F)c3)nc(NC3CC3)c2C1,0
CC(C)c1noc(C2CCCN(C(=O)c3cnnn3-c3ccccc3)C2)n1 (configuration not stated),0
C[C@@H]1CCCCO[C@H](CN(C)Cc2ccncc2)[C@H](C)CN([C@@H](C)CO)C(=O)c2cc(NS(=O)(=O)c3ccc(Cl)cc3)ccc2O1,0
CCSc1ccc(-c2sc(-c3ccc(OC)cc3)nc2C)nn1,0
Cc1nc2ccccc2nc1CN1CCCC(C(=O)c2ccc3c(c2)OCO3)C1 (configuration not stated),0
CCc1oc2c(Cl)cc(-n3cnnc3)cc2c1C,-85.1
CCOc1ccc(-c2nc(CN3CCN(C(=O)NC4CCCCC4)CC3)c(C)o2)cc1,0
Cc1nn(C)c(C)c1CCC(=O)N1Cc2ccccc2OC2(CCOCC2)C1,0
C[C@@H](NC(=O)C[C@H]1CC[C@@H]2[C@H](COC[C@H](O)CN2C(=O)Nc2cccc(Cl)c2)O1)c1ccccc1,0
COc1ccc(CNc2nc(SCc3ccc(Cl)cc3)nc3ccccc23)cc1,0
CCN(CC)c1ncnc2c1cnn2CC(=O)NCCOC,0
Cn1cc(C(CNC(=O)Nc2cccc(Br)c2)c2cccnc2)c2ccccc21 (configuration not stated),0
Cc1cccc(N2C(=O)c3cccc4c(N5CCNCC5)ccc(c34)C2=O)c1,0
O=C(O)c1cccc(-c2ccc3c(c2)OCO3)c1,-74.6
O=C(Nc1ccccc1)OCC(CN1CCCCC1)OC(=O)Nc1ccccc1 (configuration not stated),0
Nc1nnc(SCc2c(Cl)cccc2Cl)s1,0
COc1ccc([C@H]2C3CCCCC3[C@@H]2NC(=O)CC2CCCO2)cc1 (some centres not stated),0
Cc1ccc2ncccc2c1CN1CCN(C)C(C(=O)O)C1 (configuration not stated),0
SMILES,Tgondii IFNg
Cc1occc(=O)c1OCc1ccc(Cl)cc1,0
Cc1cc(C)cc(C(=O)Nc2ccc(-c3nc(Cn4nc(C)cc4C)c(C)o3)cc2)c1,-97
CCC(c1cccnc1)N(C)C(=O)Cc1ccc(F)c(F)c1F (configuration not stated),0
COc1ccc(CNc2nc(-c3nnc(-c4cccc(C)c4)o3)nc3ccccc23)cc1,0
Cc1ccc(-c2c(F)cccc2OC(C)C)nn1,0
O=C1NCCNC12CCN(S(=O)(=O)c1cc(F)cc(F)c1)CC2,0
CCOc1ccc(-c2nc(Cc3noc(-c4cccnc4)n3)c(C)o2)cc1,0
COC(=O)c1c(C)nn(-c2ccccc2)c1-c1cc(C)on1,0
COc1ccccc1NC(=O)Nc1ccc(-c2nc(-c3cc(C)ccc3C)co2)cc1,0
Cc1ccccc1-c1ccc([C@@H]2[C@H]3CN(C(=O)c4ccncc4)CC(=O)N3[C@H]2CO)cc1,0
Cc1cccc(C(=O)N2CCC3(CC(C(=O)N(C)C(C)C)=NO3)C2)c1 (configuration not stated),0
CCN1c2cc(C)ccc2-n2cccc2C12CCN(C(=O)Nc1cccc(F)c1)CC2,-85
COc1ccc(S(=O)(=O)N(C)C[C@H]2OCCCC[C@@H](C)Oc3ccc(NC(=O)Cc4ccccc4)cc3C(=O)N([C@@H](C)CO)C[C@H]2C)cc1,-102
C[C@@H]1CN([C@H](C)CO)S(=O)(=O)c2ccc(C#CC(C)(C)O)cc2O[C@@H]1CN(C)Cc1ccc(F)cc1,0
CN1CCCn2nc(C(=O)N3CCN(Cc4ccc(F)cc4)C(=O)C3)cc2C1,0
COc1ccccc1CN(C(=O)c1cccc2cccnc12)C1CC1,0
O=C1NC2(CCN(Cc3ccco3)CC2)CC1c1cccnc1 (configuration not stated),0
COc1ccc([C@H]2CC=CC[C@H](C)Oc3ccccc3C(=O)N(C)[C@@H](C(C)C)C(=O)N2)c(OC)c1 (mixture of isomers),0
Oc1ccc(-c2nc(-c3ccc(F)cc3)c(-c3ccncc3)[nH]2)cc1,-80
CC(C)(COC(=O)Nc1ccc(Cl)cc1)n1cccc1,0
Cc1cccc(-c2nc(Cn3nnc(C(=O)NCc4ccc(C(F)(F)F)cc4)c3C)c(C)o2)c1,0
Cc1nc(-c2ccc(F)cc2)sc1CCNC(=O)c1ccccc1F,0
CCCCCCCCCCCCCCCCCCc1ccc(C(=O)/C=C/C(=O)O)cc1,0
COCC(=O)NC1CCN(C2CCNCC2)CC1,0
CCCCC1C=CCN1C(=O)c1cc2n(n1)CCCN(C(C)=O)C2 (configuration not stated),0
SMILES,Tgondii IFNg
CCOC(=O)N1CCN(C(=O)C2=C(C)C(=O)OC23CCN(S(C)(=O)=O)CC3)CC1,0
CC(C)[C@H](N)C(=O)OCCOCn1cnc2c(=O)[nH]c(N)nc21,0
Cn1ccc2c(-c3ccc(C(=O)O)cn3)ccnc21,0
Nc1cccc(C(=O)O)c1,0
COc1ccc(Cl)cc1NC(=O)Cn1ncc2c(N3CCN(c4ccccn4)CC3)ncnc21,-92
CC(C)CCN1C[C@H]2[C@H](C(=O)Nc3ccccc3)CCS(=O)(=O)[C@H]2C1,-93.8
Cc1onc(-c2ccccn2)c1C(=O)NCCc1c[nH]c2ccc(Cl)cc12,0
O=C(CCN1CCN2CCCCC2C1)N1c2ccccc2Sc2ccc(Cl)cc21 (configuration not stated),0
CC(C)(C)NC(=O)[C@@H]1Cc2ccccc2CN1,0
Cc1cn(-c2cc(NC(=O)c3ccc(C)c(Nc4nccc(-c5cccnc5)n4)c3)cc(C(F)(F)F)c2)cn1,-77!
Cc1ccn2c(=O)c(NC(=O)c3sc(-c4ccccc4)nc3C)c(C)nc2c1,0
CCc1cccc(NC(=O)c2c(O)c3ccccc3n(CC)c2=O)c1,0
CCS(=O)(=O)c1cccc(-c2cc(C(=O)NC3CCN(C)CC3)c(C)c3[nH]c4ncc(C)cc4c23)c1,-80
Cc1ccc(-c2cc(-c3ccccc3)nc(-c3ccccc3)c2)cc1,0
Cc1ccc(CN2C[C@@H]3c4nc(N(C)C)ncc4CS(=O)(=O)[C@H]3C2)cc1,0
C[C@@H]1CN([C@H](C)CO)C(=O)c2c(c3ccccc3n2C)-c2ccccc2CO[C@@H]1CN(C)S(=O)(=O)c1ccc([N+](=O)[O-])cc1,0
Cc1nc([C@@H]2C[C@@H]3CN(Cc4sccc4C)C[C@@H]3O2)n[nH]1,0
COc1ccccc1C(CCNS(=O)(=O)c1ccccc1)c1ccc2c(c1)OCO2 (configuration not stated),-75
CNC(=O)c1ccc(-c2ccc(CNC(=O)COC)cc2)nc1C,-74
